Experimental data as given in PubChem BioAssay (Tox21).
Records with an inconclusive call do not appear. Activity calls are given as the source filed them. Calls follow the shape of the full dose curve.

Assay: qHTS assay for small molecule agonists of the p53 signaling pathway - cell viability (AID 651633);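 also: p53RE-bla HCT reporter cells with a stable beta-lactamase p53 reporter; nearly all actives have a fitted effect of over 30% in size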
Conditions: p53RE-bla HCT-116 viability, ATP luminescence, 16 h; series mostly up to 83.3 µM; activity change, negative = cytotoxicity: at the top concentration
Source text: National Center for Advancing Translational Sciences [NCATS]
NIH Chemical Genomics Center [NCGC]
U.S. Environmental Protection Agency [EPA]
National Institutes of Environmental Health Sciences [NIEHS]
National Toxicology Program [NTP]
U.S. Food and Drug Administration [FDA]
p53, a tumor suppressor protein, is activated following cellular insult, including DNA damage and other cellular stresses. The activation of p53 regulates cell fate by inducing DNA repair, cell cycle arrest, apoptosis, or cellular senescence. The activation of p53, therefore, is a good indicator of DNA damage and other cellular stresses. […] The activation of the reporter gene under culture conditions can be detected by fluorescence intensity. This cell line was used to screen the Tox21 compound library in a 1536-well plate format and to identify agonists that activate the p53 signaling pathway.
Tox21 Assay Protocol Summary:
The p53RE-bla cells were dispensed at 4,000 cells/5 ul/well in 1536-well black wall/clear bottom plates using a Multidrop dispenser. After the assay plates were incubated at a 37 C/5% CO2 incubator for 5 hours, 23 nL of compounds dissolved in DMSO, positive controls or DMSO only was transferred to the assay plate by a pin tool. The plates were incubated at 37 C for 16 hours. After 1 uL of LiveBLAzerTM B/G FRET substrate was added using a Flying Reagent Dispenser, the plates were incubated at room temperature for 2 hours, and fluorescence intensity was measured by an Envision plate reader.
For cell viability readout that measures cytotoxicity, 4 ul/well of CellTiter-Glo reagent was added into the assay plates using a Flying Reagent Dispenser. After 30 min incubation at room temperature, the luminescence intensity in the plates was measured using a ViewLux plate reader.
% is scaled to controls: 0 for no effect and ±100 for the full control effect.

Compound	activity change, negative = cytotoxicity	outcome
CC(C)C(=O)OCCc1ccccc1	9.3% (inactive)	–
O=C(NCCN1CCOCC1)c1ccc(Cl)cc1	–	inactive
O=C(O)c1cc(Cl)cc([N+](=O)[O-])c1Cl	6% (inactive)	–
CCCCNc1ccc(C(=O)OCCN(C)C)cc1	5.89% [at 39.1 µM] (inactive)	–
CCCOC(=O)C(C)O (stereo not given)	3.74% [at 95.3 µM] (inactive)	–
O=C(Nc1ccc(Cl)c(Cl)c1)C1CC1	-25.3% (inactive)	–
CN(C)CCOCCO	17.5% (inactive)	–
Nc1ncnc(Nc2ccccc2)n1	13.6% (inactive)	–
O=C(O)c1ccc(Cl)cc1Cl	-9.47% [at 95.3 µM] (inactive)	–
ClCCCl	15.6% (inactive)	–
CC(C)(C)NC(N)=O	15.4% (inactive)	–
CCC(C)(CCC(C)C)C(=O)O (stereo not given)	7.63% (inactive)	–
Nc1ccc2cc(S(=O)(=O)O)cc(O)c2c1	10.3% (inactive)	–
On1nnc2ccccc21	-24.8% (inactive)	–
CC1=C(C(=O)O)N2C(=O)[C@@H](NC(=O)[C@H](N)c3ccc(O)cc3)[C@H]2SC1	14.3% [at 39.1 µM] (inactive)	–
COCCOC(=O)C1=C(C)NC(C)=C(C(=O)OC(C)C)C1c1cccc([N+](=O)[O-])c1 (stereo not given)	-4.98% (inactive)	–
O=C(CCN1CCN(CCO)CC1)N1c2ccccc2Sc2ccc(C(F)(F)F)cc21	-11.2% (inactive)	–
Cc1ccc(S(=O)(=O)O)c(C)c1	16.5% (inactive)	–
CNC(=O)[C@H]1O[C@@H](n2cnc3c(NCc4cc(Cl)ccc4OCc4cc(C)no4)ncnc32)[C@H](O)[C@@H]1N	-13.9% (inactive)	–
CCNC(=O)C1CC(C)CCC1C(C)C (stereo not given)	-9.59% (inactive)	–

Compound	activity change, negative = cytotoxicity	outcome
CC(=O)NCCCCCC(=O)O	25.4% (inactive)	–
CCCCCCOC(=O)CC	-23.8% (inactive)	–
O=C(O)Cc1cn(-c2ccccc2)nc1-c1ccc(Cl)cc1	-7.89% (inactive)	–
COc1ccc(Br)c(C)c1	8.61% [at 95.3 µM] (inactive)	–
O=C(O)C(=O)Cc1ccccc1	-17.8% (inactive)	–
FC(F)(F)c1ccccc1-n1ccnc1	-11.9% (inactive)	–
COC(=O)CCCCCCCC(=O)OC	-12.2% (inactive)	–
C=CCCCCCCCCCCCC	-11% (inactive)	–
CCOC(=O)c1ccc(OC(=O)CCCCCN=C(N)N)cc1	13.3% [at 39.1 µM] (inactive)	–
CC(C)CC(=O)O	23.6% (inactive)	–
CC(C)(C)OC(=O)c1ccc(O)cc1	27.2% (inactive)	–
CC1(C)S[C@@H]2[C@H](N=CN3CCCCCC3)C(=O)N2[C@H]1C(=O)O	21% (inactive)	–
CC(C)OC(=O)CCCCC(=O)OC(C)C	-17.1% (inactive)	–
C=C(C)C(=O)OCc1ccccc1	-7.51% (inactive)	–
C=C(C)C1CCC(C)(O)CC1 (stereo not given)	23.3% (inactive)	–
CCCCNC1CC(C)(C)NC(C)(C)C1	-6.24% (inactive)	–
CCc1ccc(C=O)cc1	-10.7% (inactive)	–
CCOC(=O)/C=C/c1ccccc1	-3.37% (inactive)	–
CC(C)(C)c1cc(CCC(=O)NN)cc(C(C)(C)C)c1O	8.39% (inactive)	–
O=C1O[C@@H]2[C@@H](O)[C@H](O)O[C@@H]2[C@H]1O	–	inactive
